Measurements from the supplement of paper PMC13380429.

Tested on: Vero E6 infected with SARS-CoV-2
Test: inhibition of SARS-CoV-2 cytopathic effect; higher = more antiviral protection, active = above 15
Conditions: 48 h

Measured: inhibition of SARS-CoV-2 cytopathic effect

OC[C@H]1O[C@@H](n2cnc3c(NC4CCCC4)nc(Cl)nc32)[C@H](O)[C@@H]1O [2-chloro-N6-cyclopentyladenosine]
inactive: 1 nM -3.44% | 8.33 nM 0.41% | 100 nM 2.9% | 833.33 nM 2.35% | 10000 nM -0.77%

Nc1c(CC(=O)O)cccc1C(=O)c1ccccc1 [amfenac]
inactive: 1 nM 0.42% | 8.33 nM 0.91% | 100 nM 1.2% | 833.33 nM -0.82% | 10000 nM -2.19%

C=CC(=O)Nc1cccc(Nc2nc(Nc3ccc(OCCOC)cc3)ncc2F)c1
inactive: 1 nM -0.6% | 8.33 nM 2.81% | 100 nM 0.54% | 833.33 nM -6.55% | 10000 nM -11.3%

COc1ccc(-c2ccc(=N)n(CCCC(=O)O)n2)cc1 [gabazine]
inactive: 1 nM 0.8% | 8.33 nM 2.86% | 100 nM 5.99% | 833.33 nM -1.31% | 10000 nM -0.62%

C=C1CC/C=C(\C)CC[C@@H]2[C@@H]1CC2(C)C [g-caryophyllene]
inactive: 1 nM 1.74% | 8.33 nM 2.63% | 100 nM -0.6% | 833.33 nM 1.24% | 10000 nM 1.88%

Nc1nccc(/C=C/c2ccccc2)n1
inactive: 1 nM 3.44% | 8.33 nM 3.79% | 100 nM 0.04% | 833.33 nM 0.59% | 10000 nM 2.05%

Cn1c(Nc2ccc(C(F)(F)F)cc2)nc2cc(Oc3ccnc(-c4ncc(C(F)(F)F)[nH]4)c3)ccc21
inactive: 1 nM 0.79% | 8.33 nM 1.69% | 100 nM 0.4% | 833.33 nM 0.16% | 10000 nM 4.48%
